Data from PubChem BioAssay AID1159580 (chemical genetic matrix, 2015).
“And” between values parts separate entries of the source, which are not always exact repeats. Equal entries are not always repeated. Out of some 5,500 compounds screened, about 2,000 (36%) were called active. Another 18% or so got no clear call; they are omitted. Cut-off read from the data, not from the text of the source: active = normalized growth mostly below about 0.91 (no sharp cut-off); inconclusive = no clear call, values can overlap the other calls; inactive = mostly above about 0.92. This is one part of the list.

Test: chemical genetic growth profiling, strain panel (AID 1159580);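 note: tested at 20 µM; growth read once vehicle control cultures reached saturation at 30 °C; 1 = growth at the plate median or of vehicle wells; lower values mean less growth of the strain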
Settings: S. cerevisiae deletion strains, growth OD

Measured: normalized growth

O=C(N[C@@H](CO)[C@H](O)c1ccc([N+](=O)[O-])cc1)C(Cl)Cl
inactive: locus YAL013W, strain DEP1, hits give low values 1 | locus YAL021C, strain ccr4, hits give low values 1.01 | locus YAL026C, strain drs2, hits give low values 1.03 | locus YAL030W, strain snc1, hits give low values 0.999 | locus YBL061C, strain skt5, hits give low values 0.995 | locus YBR009C, strain hhf1, hits give low values 1.03 | locus YBR021W, strain FUR4, hits give low values 1.03 | locus YBR023C, strain chs3, hits give low values 1.02 | locus YBR171W, strain sec66, hits give low values 1.02 | locus YBR229C, strain ROT2, hits give low values 1 | locus YBR231C, strain swc5, hits give low values 1.01 | locus YBR279W, strain paf1, hits give low values 1.02 | locus YCL011C, strain gbp2, hits give low values 1.02 | locus YCL016C, strain dcc1, hits give low values 1.02 | locus YCL029C, strain bik1, hits give low values 1.03 | locus YCL061C, strain MRC1, hits give low values 0.998 | locus YCL069W, strain vba3, hits give low values 1.02 | locus YCR088W, strain abp1, hits give low values 1.02 | locus YDL005C, strain med2, hits give low values 1 | locus YDL035C, strain GPR1, hits give low values 0.997 | locus YDL040C, strain nat1, hits give low values 1.01 | locus YDL074C, strain BRE1, hits give low values 1.03 | locus YDL101C, strain DUN1, hits give low values 1.01 | locus YDL134C, strain PPH21, hits give low values 1 | locus YDL185W, strain tfp1, hits give low values 1.01 | locus YDL192W, strain arf1, hits give low values 1.01 | locus YDR001C, strain nth1, hits give low values 1.02 | locus YDR069C, strain doa4, hits give low values 1.02 | locus YDR101C, strain arx1, hits give low values 1.01 | locus YDR137W, strain rgp1, hits give low values 1.03 | locus YDR150W, strain NUM1, hits give low values 0.997 | locus YDR159W, strain sac3, hits give low values 0.982 | locus YDR162C, strain NBP2, hits give low values 1 | locus YDR195W, strain ref2 1.09 | locus YDR297W, strain sur2, hits give low values 1.02 | locus YDR318W, strain mcm21, hits give low values 1.01 | locus YDR334W, strain swr1, hits give low values 1 | locus YDR335W, strain msn5, hits give low values 1.01 | locus YDR388W, hits give low values 1.01 | locus YDR392W, strain spt3, hits give low values 0.981 | locus YDR502C, strain sam2, hits give low values 1.01 | locus YEL003W, strain gim4, hits give low values 1.01 | locus YEL037C, strain rad23, hits give low values 1.01 | locus YEL061C, strain CIN8 (second series), hits give low values 1.02 | locus YEL061C, strain CIN8, hits give low values 0.996 | locus YER015W, strain faa2, hits give low values 1.02 | locus YER016W, strain bim1, hits give low values 1.01 | locus YER110C, hits give low values 1.01 | locus YER111C, strain swi4, hits give low values 1.02 | locus YER155C, strain BEM2 (second series), hits give low values 0.993 | locus YER155C, strain BEM2, hits give low values 1 | locus YER167W, strain BCK2, hits give low values 0.987 | locus YFR010W, strain ubp6, hits give low values 1.02 | locus YGL078C, strain dbp3, hits give low values 1 | locus YGL086W, strain mad1, hits give low values 0.994 | locus YGL167C, strain pmr1, hits give low values 1.01 | locus YGL173C, strain kem1, hits give low values 1.03 | locus YGL227W, strain vid30, hits give low values 1.04 | locus YGL240W, strain doc1, hits give low values 0.983 | locus YGL248W, strain PDE1, hits give low values 0.998 | locus YGL253W, strain hxk2, hits give low values 1.03 | locus YGR078C, strain PAC10, hits give low values 1.02 | locus YGR135W, strain pre9, hits give low values 1.01 | locus YGR229C, strain SMI1, hits give low values 0.994 | locus YGR252W, strain gcn5, hits give low values 0.947 | locus YHR013C, strain ard1, hits give low values 1.01 | locus YHR027C, strain rpn1, hits give low values 1.02 | locus YHR030C, strain SLT2, hits give low values 0.998 and 0.975 | locus YHR079C, strain IRE1 (second series), hits give low values 1.02 | locus YHR079C, strain IRE1, hits give low values 1 | locus YHR094C, strain hxt1, hits give low values 1.01 | locus YHR129C, strain ARP1, hits give low values 1.01 | locus YHR142W, strain chs7, hits give low values 1.05 | locus YHR200W, strain rpn10, hits give low values 1.01 | locus YIL066C, strain RNR3, hits give low values 1.01 | locus YIL073C, strain SPO22, hits give low values 0.964 | locus YIL125W, strain kgd1, hits give low values 0.998 | locus YIR030C, strain dcg1, hits give low values 1.01 | locus YJL092W, strain hpr5, hits give low values 1.02 | locus YJL095W, strain BCK1 (second series), hits give low values 1.02 | locus YJL095W, strain BCK1, hits give low values 1.04 and 0.945 | locus YJL115W, strain asf1, hits give low values 1.01 | locus YJL129C, strain trk1, hits give low values 1.01 | locus YJL134W, strain LCB3, hits give low values 1 | locus YJL154C, strain vps35, hits give low values 1.03 | locus YJL164C, strain tpk1, hits give low values 1.03 | locus YJL166W, strain qcr8, hits give low values 1.02 | locus YJL168C, strain set2, hits give low values 1.01 | locus YJL187C, strain SWE1 (second series), hits give low values 1.02 | locus YJR043C, strain POL32, hits give low values 1.03 | locus YJR066W, strain TOR1, hits give low values 0.962
